# Screening data from PubChem.
# Sampled rows, rich in hits. Any-hit rate of the full collection: about 1.1%.
# LRH-1 inv ag: LRH-1 (NR5A2) inverse agonists, primary screen, cell-based, luminescence, HEK293T, StAR-luciferase reporter; Nuclear receptor subfamily 5 group A member 2 (Homo sapiens), O00482; LRH-1 transfected, 24 h; inhibition, % at 3.6 µM; 0.13% of 360,000 active; AID 602396, 2012;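 active = inhibition above the mean inhibition of all tested compounds plus 3 SD, cut at about 73% in these data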;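 also: 0% = DMSO wells and 100% = reporter-only cells lacking LRH-1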
# SRC2 inh: inhibition of GAL4-SRC2 driven luciferase reporter, primary screen, SRC2 inhibitor project, cell-based, luminescence. HEK293 GAL4-SRC2 luciferase reporter. inhibition, % at 9 µM. 0.17% of 370,000 active. Nuclear receptor coactivator 2 (Homo sapiens), Q15596;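 active = inhibition above the mean inhibition of all tested compounds plus 3 SD, set per campaign, cut at about 52% in these data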;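 also: 0% = DMSO treated cells and 100% = cells given Gossypol at 36 µM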
# SRC3 inh: SRC3 coactivator transcriptional activity inhibitors, primary screen, cell-based, luminescence | Nuclear receptor coactivator 3 (Homo sapiens), Q9Y6Q9 | HEK293 GAL4-SRC3 luciferase reporter | inhibition, % at 3.6 µM | 0.17% of 360,000 active | AID 588352, 2011;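 active = inhibition above a per-campaign cutoff, the mean of all compounds plus 3 SD, cut at about 60% in these data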;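 also: 0% = DMSO-treated cells and 100% = gossypol-treated cells at 36 µM; higher means less SRC3-driven luciferase light from the GAL4 reporter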
# NR2F2 inh: NR2F2 transcriptional activity inhibitors, primary screen, cell-based, luciferase reporter, HEK293T, luminescence; 0.7% of 370,000 active; inhibition, % at 8.6 µM; HEK293T NGFI-A luciferase reporter;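 active = inhibition above a per-plate cutoff, mean inhibition of test wells between control levels plus 3 SD, cut at about 38% in these data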;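 also: cells cotransfected with COUP-TFII expression vector driving the NGFI-A reporter; 0% = median of COUP-TF2 test wells and 100% = reporter-only cells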
# GalR3 antagonist: GalR3 antagonists in HEK293 cells, primary screen, cell-based, fluorescence readout | inhibition, % at 3 µM | AID 651719, 2012 | HEK293 GalR3-CNG cAMP membrane potential fluorescence; galR3 body fused to GalR1 C-terminus | Galanin receptor type 3 (Homo sapiens), O60755 | 0.44% of 360,000 active;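 active = inhibition above the screen-wide average plus 3 SD, cut at about 13% in these data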;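 also: forskolin and galanin both at EC90 stimulate the cells; cAMP rise reported by CNG channel membrane potential dye signal; 0% = forskolin plus galanin with DMSO and 100% = forskolin alone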
# SRC1 inh: SRC1 coactivator transcriptional activity inhibitors, primary screen, cell-based, luminescence; inhibition, % at 3.6 µM; 0.12% of 360,000 active; HEK293 GAL4-SRC1 luciferase reporter;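 active = inhibition above the campaign mean plus 3 SD, with each screening campaign given its own cutoff, cut at about 60% in these data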;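 also: 0% = DMSO treated cells and 100% = gossypol at 36 µM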
# GalR3 conf: GalR3 antagonist hit confirmation, cell-based, fluorescence, triplicate; 59% of 1,600 active; HEK293 GalR3 CNG cAMP biosensor, membrane potential fluorescence; galR3 fused to GalR1 carboxy tail; challenged with forskolin and galanin at EC90; shares compounds with GalR3 antagonist; inhibition, % at 3 µM; AID 652245, 2013;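 active = inhibition above the primary screen's cutoff, the mean inhibition of all screened compounds plus 3 SD, cut at about 13% in these data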;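 also: 0% = forskolin plus galanin and 100% = forskolin alone with DMSO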
# CNG parental: nonspecific cAMP agonists in parental HEK-CNG cells, counter-screen for GalR3 antagonist project, cell-based, fluorescence, high throughput; shares compounds with GalR3 antagonist; activation, % at 3 µM; HEK293-CNG parental cells, cAMP membrane potential fluorescence; normalised: DMSO wells 0%, forskolin wells 100%; 10% of 1,600 active; in the data active = activation above about 1.3%
# VP16 Luc counter: Gal4-VP16 luciferase reporter inhibitors, counter-screen for COUP-TFII antagonist project, cell-based, luminescence, HEK293; shares compounds with NR2F2 inh; inhibition, % at 8.5 µM; 25% of 2,500 active; AID 687007, 2013; in the data active = inhibition above about 13%
# COUP-TFII conf: NR2F2 transcriptional activity inhibitors, confirmation, cell-based, luciferase reporter, HEK293, triplicate; shares compounds with NR2F2 inh; HEK293 NGFI-A luciferase reporter, luminescence; inhibition, % at 8.5 µM; 45% of 2,500 active;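 active = mean inhibition over three repeats above a set limit taken from the earlier primary screen, cut at about 38% in these data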;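 also: 100% = cells given the luciferase reporter alone without the COUP-TF2 vector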
# Numbers without * were called inactive; x = no result given.
SMILES,LRH-1 inv ag,SRC2 inh,SRC3 inh,NR2F2 inh,GalR3 antagonist,SRC1 inh,GalR3 conf,CNG parental,VP16 Luc counter,COUP-TFII conf
CC(=O)CC[C@H]1CC[C@]2(CCCN(C(=O)c3ccco3)C2)O1,x,1.9,x,3.6,x,x,x,x,x,x
FC(F)(F)c1cnc(NNC(=S)Nc2ccccc2Cl)c(Cl)c1,6.6,-11.5,30.0,41.6*,55.0*,5.9,4.4,0.5,17.6*,13.7
O=C(NCc1ccc(F)c(F)c1)c1ccc(-c2ccc(F)c(F)c2)c2ccoc12,24.4,-0.7,12.4,5.6,-7.5,6.6,x,x,x,x
COC(=O)C1=C(C)N(Cc2cccc(C(F)(F)F)c2)C(=NCc2cc(OC)c(OC)c(OC)c2)NC1c1cccc(C(F)(F)F)c1 (stereo not drawn),x,9.2,x,3.5,-5.1,x,x,x,x,x
O=C(Nc1cccc(Br)c1)c1ccc(CN2CCc3ccccc3C2)cc1,30.4,22.2,0.0,53.0*,84.7*,9.6,107.2*,-0.3,-24.2,32.2
COc1ccc(OC)c(CN2C(=O)CCCC2(C)c2nnnn2C2CCCC2)c1 (stereo not drawn),x,-1.1,x,-6.4,x,x,x,x,x,x
CCc1nc(C)cn1S(=O)(=O)c1cc(C)c(OC)c(C)c1C,-5.0,23.7,14.3,48.9*,26.1*,-2.9,82.4*,0.5,7.4,39.8*
COCCOC(=O)N(C)C[C@@H]1OCCCC[C@H](C)Oc2ccc(NC(=O)Nc3ccccc3)cc2C(=O)N([C@@H](C)CO)C[C@H]1C,x,x,x,-3.8,x,x,x,x,x,x
CC(NC(=O)c1cc(COc2ccc3ncccc3c2)on1)c1ccc(F)cc1 (stereo not drawn),39.7,21.1,28.4,69.1*,29.0*,9.6,86.4*,0.6,-0.3,57.9*
COc1cccc(COc2cc3ccccc3nc2C)c1,27.8,-8.5,-2.6,58.6*,92.3*,3.2,102.6*,0.3,-62.5,41.1*
COC(=O)[C@]12CCCCC=C1N(Cc1ccccc1)C(=O)[C@H](CC(=O)NCC13CC4CC(CC(C4)C1)C3)C2,-1.7,-4.6,x,17.3,-5.7,x,x,x,x,x
Cc1nc2ccccc2n1Cc1ccc(Br)cc1,38.0,28.0,17.7,57.6*,83.3*,4.6,107.9*,0.0,-11.8,49.9*
CCC(CC)NC(=O)O[C@H]1CC[C@@]23CCCN2C(=O)CCC[C@H]3[C@H]1C,x,x,x,16.7,x,x,x,x,x,x
OCC1OC(n2cnc3c(NC4CCCC4)ncnc32)C(O)C1O (stereo not drawn),-4.8,-36.3,-44.8,-57.7,-1.5,-43.1,x,x,x,x
Cc1nc2ccccc2n1Cc1ccc(Cl)cc1,46.6,26.6,13.3,60.6*,86.9*,-13.5,108.5*,-0.1,1.3,38.8*
O=C(Nc1ccc(S(=O)(=O)N2CCCC2)cc1)c1ccc(CN2CCOCC2)cc1,33.3,23.9,28.9,63.3*,106.9*,24.0,64.1*,0.2,6.0,48.5*
N#Cc1nc(N2CCCC2)nc(N2CCCC2)n1,19.1,15.2,17.2,46.8*,98.2*,2.5,111.6*,-0.1,-5.9,33.5
CC[C@@H]1CCC[C@@H](O)[C@@H](C)C(=O)O[C@H](C)[C@@H](C)C/C=C(C)/C(OC)=C\C(=O)N(C)C([C@@H](C)CC)C(=O)N(C)[C@@H](C(C)C)C(=O)N(C)[C@@H](COC)C(=O)N2CCC[C@H]2C(=O)N(C)[C@@H](C(C)C)C(=O)N2CCC[C@H]2C(=O)O1 (stereo partly drawn),97.8*,-7.2,84.4*,82.8*,100.5*,77.5*,115.3*,-1.2,13.8*,82.0*
Cc1noc(C)c1COC(=O)c1cccc(S(=O)(=O)N2CCCCCC2)c1,10.9,40.2,36.8,59.5*,79.7*,9.1,84.2*,-0.3,4.1,35.7
O=C(C(=O)N1CCC(CNC(=O)c2cccnc2Cl)CC1)c1cc2ccccc2o1,x,-5.6,x,-8.2,1.1,x,x,x,x,x
O=C(Nc1ccc(Oc2cccnc2)nc1)c1ccc(C(F)(F)F)cc1,28.8,27.9,40.0,66.0*,76.7*,22.8,61.4*,-0.3,2.2,38.5*
COc1ccc(CCNc2ncnc3sc(C)cc23)cc1OC,46.4,35.7,26.1,79.1*,85.7*,18.7,109.8*,-0.3,-1.0,68.3*
COc1ccc(CCNc2ccc(N3C(=O)CC(C)C3=O)cc2[N+](=O)[O-])cc1OC (stereo not drawn),35.7,29.4,21.2,55.4*,59.0*,8.3,103.6*,-0.6,-4.7,24.1
COC(=O)[C@]12C[C@H](CC(=O)NCc3cccs3)C(=O)N(Cc3ccc4c(c3)OCO4)C1=C[C@H](C(C)(C)C)O[C@@H]2C,x,-0.9,x,-13.9,-7.0,x,x,x,x,x
Cc1ccc(NC(=O)CCS(=O)(=O)c2ccccc2)cc1C,x,-44.1,x,-41.2,x,x,x,x,x,x
CCCOc1cccc(C2C(C(=O)c3ccc(C)o3)=C(O)C(=O)N2CCN2CCOCC2)c1 (stereo not drawn),4.4,-7.6,-4.0,-1.3,-6.0,-37.5,x,x,x,x
S=C(NCCc1ccccc1)Nc1cccc2cnccc12,45.0,18.4,28.0,67.1*,32.7*,19.2,103.3*,-0.3,1.2,61.0*
NC(=O)c1ccc(N2CCN(S(=O)(=O)c3cccs3)CC2)c([N+](=O)[O-])c1,47.9,-10.2,33.8,60.5*,101.4*,15.8,102.1*,-0.6,4.5,56.4*
CCOC(=O)C1(Cc2ccccc2)CCN(Cc2ccccc2OC)CC1,x,11.2,x,0.6,x,x,x,x,x,x
CCN(CC)c1ccc(C(=C2C=CC(=[N+](CC)CC)C=C2)c2ccccc2)cc1,94.9*,94.3*,61.8*,105.2*,33.5*,33.4,64.1*,1.4*,98.2*,112.7*
